M4 PAM: positive allosteric modulators of human muscarinic M4 receptor. P08173. CHO-K1 hM4/Gqi5, Fluo-8 calcium fluorescence, ACh EC20; 0% = ACh EC20, 100% = maximal ACh. activation, % at 3 µM. 360,000 compounds, 0.4% hits. AID 624126;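 active means activation above its plate's cutoff, the mean activation of sample wells plus 3 SD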
Target sequence (P08173 whole entry, looked up): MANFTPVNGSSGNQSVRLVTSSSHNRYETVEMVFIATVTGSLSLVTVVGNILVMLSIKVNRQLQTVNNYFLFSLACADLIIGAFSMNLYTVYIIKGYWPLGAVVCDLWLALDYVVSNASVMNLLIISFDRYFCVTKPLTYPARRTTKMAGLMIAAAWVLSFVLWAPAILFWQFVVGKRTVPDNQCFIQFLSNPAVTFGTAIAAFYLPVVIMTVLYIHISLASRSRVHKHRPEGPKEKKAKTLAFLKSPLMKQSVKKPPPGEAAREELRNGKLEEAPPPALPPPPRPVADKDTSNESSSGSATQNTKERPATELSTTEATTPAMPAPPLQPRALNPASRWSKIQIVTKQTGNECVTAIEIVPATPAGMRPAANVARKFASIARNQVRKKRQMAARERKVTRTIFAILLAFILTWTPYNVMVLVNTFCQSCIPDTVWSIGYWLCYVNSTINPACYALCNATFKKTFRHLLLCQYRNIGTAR
M1 ag: activates human CHRM1 receptor. CHO-K1 hM1, Fluo-8 calcium fluorescence, agonist mode; 0% DMSO, 100% acetylcholine EC100. activation, % at 3 µM. 360,000 compounds, 0.33% hits;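 active means activation above the run's mean compound activation plus 3 SD, cut at about 16% in these data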;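 further: peak over basal fluorescence ratio within a 140 s kinetic read after compound addition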
M4 ag: agonists of human muscarinic M4 receptor (CHRM4) | P08173 | activation, % at 3 µM | 360,000 compounds, 0.14% hits | CHO-K1 hM4/Gqi5, Fluo-8 calcium fluorescence; vehicle 0%, full acetylcholine response 100%;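 active means activation above the run mean over all test wells plus 3 SD, cut at about 32% in these data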;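 further: peak over basal fluorescence ratio per well then scaled between controls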
M4 antag: blocks acetylcholine activation of human M4 receptor | P08173 | CHO-hM4 cells, ACh EC80, Fluo-8 calcium fluorescence | inhibition, % at 3 µM | 360,000 compounds, 0.73% hits | AID 624125;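 active means inhibition above its plate's cutoff, the mean inhibition of sample wells plus 3 SD, cut at about 27% in these data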
M1 PAM: positive allosteric modulators of human M1 muscarinic receptor. P11229. CHO-K1 hM1, Fluo-8 calcium fluorescence, ACh EC20; 0% = ACh EC20, 100% = maximal ACh. activation, % at 3 µM. 360,000 compounds, 0.088% hits; in the data active means activation above about 19%, passing the limit was not always enough
CHRM1 antagonist: blocks human M1 muscarinic receptor; CHO-K1 hM1, Fluo-8 calcium fluorescence, ACh EC80 antagonist; inhibition, % at 3 µM; P11229; 360,000 compounds, 1.3% hits; AID 588852;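 active means percent inhibition above its own plate's cutoff, namely the mean of that plate's compound wells plus 3 SD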;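 further: peak over basal fluorescence ratio during 140 s after agonist addition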
Of the large screens only hits and unclear results are named; the others gave an inactive call. Sampled rows, rich in hits. Any-hit rate of the full collection: about 2.2%.

Cc1c(NC(=S)NC(=O)c2ccc(Cl)cc2)c(=O)n(-c2ccccc2)n1C	none
Cc1ccnc2nc(C(=O)OCC(=O)NC3CCCC(C)C3C)nn12 (stereo not given)	M4 PAM 21, M1 PAM 30
COc1ccc(C2SCC(=O)N2c2ccccc2)cc1 (stereo not given)	none
COc1cc(NC(=S)NCc2cccnc2)cc(OC)c1	none
CN1C(=O)[C@H]2[C@@H](/C=C/c3ccccc3)N3C(=O)CN(CCO)C(=O)[C@@]3(Cc3ccccc3)[C@H]2C1=O	none
CCCCC(=O)Nc1nnn(CCC)n1	none (no result: M1 ag, M1 PAM, CHRM1 antagonist)
CSCCC(NC(=O)c1ccccc1Br)C(=O)NCC1CCCCC1 (stereo not given)	none
CCCc1c(C(=O)N/N=C(\C)c2ccccn2)nnn1-c1nonc1N	none
O=S(=O)(NCc1cccnc1)c1ccc2c(c1)OCCO2	none
CC(NCCC(c1ccccc1)c1ccccc1)c1ccccc1 (stereo not given)	M4 antag 45
CCc1nc2ccccc2c(=O)n1NCCc1ccccc1	none
O=C(c1ccc(NS(=O)(=O)c2ccccc2)cc1)N1CCOCC1	none
C=CC(=O)N1C/C(=C/c2ccccc2)C(=O)/C(=C\c2ccccc2)C1	none
CCN(CC#CCC1(O)c2ccccc2-c2ccccc21)CCO	none
Cc1cccn2cc(CCNC(=O)Cc3cccs3)nc12	none
Cc1cccc(C(=O)NNC(=S)NC(=O)c2ccccc2)c1	M1 ag 97, M4 ag 118
CSCCC(NS(=O)(=O)c1ccc2c(c1)OCCO2)C(=O)N(C)Cc1ccc(F)cc1 (stereo not given)	none
CCn1c(CNc2ccc(F)cc2)nnc1SCC(=O)OC1CCCCC1	none
O=C(CN1CCCC1)NN=C(c1ccccc1)c1ccccc1	CHRM1 antagonist 64
Fc1ccc(-n2nnc(-c3cccnc3)n2)cc1	none
COc1cccc(-c2cnc(NCc3cc(Cl)ccc3O)n2C)c1	CHRM1 antagonist 32
Cn1cc2cc([N+](=O)[O-])ccc2n1	M1 ag 23
CC(C)Oc1ccc(C(=O)Nc2ccc(N3CCCC3)cc2)cc1	CHRM1 antagonist 29
COc1ccc(N2CC(O)(c3ccc(F)cc3)[N+]3=C2CCCC3)cc1 (stereo not given)	CHRM1 antagonist 47.3
CN(C(=O)CSc1nc2ccccc2n1C)C1CCS(=O)(=O)C1 (stereo not given)	CHRM1 antagonist 29.1
O=[N+]([O-])c1cccc(COc2ccc(CN3CCCCC3)cc2)c1	M4 antag 56, CHRM1 antagonist 87
CCOC(=O)C1(Cc2cccc(Cl)c2)CCCN(C(=O)c2ccc(C)nc2)C1 (stereo not given)	none
COc1cccc2c1OCC/C2=N\NC(=O)COc1ccccc1C	M4 PAM 23
CC1CN(C)C(C)CC1OC(=O)C(c1ccccc1)c1ccccc1 (stereo not given)	M4 antag 60.9, CHRM1 antagonist 97.4
O=C(Nc1ccccc1C(F)(F)F)N1CCN(C(c2ccccc2)c2ccccc2)CC1	M4 antag 35, CHRM1 antagonist 44
CCOC(=O)[C@H]1[C@H]2COc3ccc(C)cc3[C@@H]2N2C(=O)c3cc(OC)c(OC)cc3NC(=O)[C@@]12C	none
CCN(CC)CCOC(=O)C1(c2ccc([N+](=O)[O-])cc2)CCCC1	M4 antag 49, CHRM1 antagonist 96
O=C(/C=C/c1cn(-c2ccccc2)nc1-c1ccccc1)Nc1ccc(C(=O)O)cc1	M4 antag 71.5, CHRM1 antagonist 98.2
O=[N+]([O-])c1c(Nc2ccc(O)cc2)cc(Cl)c2nonc12	M4 antag 78.2, CHRM1 antagonist 41.5
CCNc1nc(C(=O)O)nc(N2CCOCC2)n1	none
COC(=O)c1c(C)[nH]c(O)c1C=Nc1ccc(Oc2ccccc2)cc1	none
CCCCOc1ccc(CN2CCCCC2)cc1	CHRM1 antagonist 42
CCCCCN1CC(=O)N2[C@@H](Cc3c([nH]c4ccccc34)C2(C)C)C1=O	none
COc1ccc(C2SCC(=O)N2c2ccc(OC)cc2)cc1 (stereo not given)	none
O=C(NCCNC(=O)c1ccc(Cl)cc1Cl)c1ccco1	M4 PAM 16.4
O=C(CN1CC(c2ccccc2)CC1=O)N/N=C/c1cc(Br)ccc1O (stereo not given)	none
Cc1cc(C)cc(N(CC(=O)NCc2ccco2)C(=O)c2snc(C(N)=O)c2N)c1	none
Cc1cccc(N2CCN(C(=O)c3ccc4c(c3)OCCO4)CC2C)c1 (stereo not given)	none
COc1ccccc1-c1c(C)oc2c(CN3CCN(CCO)CC3)c(O)ccc2c1=O	none
Cc1ccc(CN2C(=O)CCC2C(=O)NC2CC2)cc1 (stereo not given)	M4 PAM 26
Clc1ccc(CN2CCC(Cc3ccccc3)CC2)cc1	CHRM1 antagonist 45
Nc1nonc1-n1nnc(C(=O)N/N=C/c2ccco2)c1-c1ccccc1	M1 ag 22
Cc1c(C)n(CCO)c2ncnc(Nc3ccc(F)cc3)c12	CHRM1 antagonist 43.5
CCOc1ccc(-c2c(C(=O)N/N=C/c3ccsc3)nnn2-c2nonc2N)cc1	M1 ag 28
CCC(c1nnnn1Cc1ccc(F)cc1)N1CCN(C)CC1 (stereo not given)	M4 PAM 24
CCOC(=O)N1CCN(S(=O)(=O)N2CCCC(C(=O)NCc3ccccc3Cl)C2)CC1 (stereo not given)	none
CC(C)CN(C(=O)COC(=O)C1c2ccccc2Oc2ccccc21)C1CCS(=O)(=O)C1 (stereo not given)	none
Cc1ccc(-c2nn3nnnc3c3ccccc23)cc1C	M4 PAM 39
C=CCN(CC(=O)NC1CCCC1)C(=O)C(=O)Nc1ccc2c(c1)OCCO2	none
CC(C)C[C@@H](CO)N(Cc1ccccc1)S(=O)(=O)N(Cc1ccccc1)[C@H](CO)CC(C)C	M4 antag 39
CN1CCN(C2=C(Cl)C(=O)c3ccccc3C2=O)CC1	none
O=[N+]([O-])c1ccc(S(=O)(=O)CC2CSc3nc4ccccc4n32)cc1 (stereo not given)	M4 PAM 33
O=C(CN(c1ccccc1)S(=O)(=O)c1ccccc1)Nc1ccccc1C(=O)NCc1ccco1	none
CN(C)C(C)(C)C#CCC(c1ccccc1)c1ccccc1	M4 antag 38, CHRM1 antagonist 87
N#Cc1cc(NC(=O)c2ccc(Cl)cc2)ccc1Sc1ccccc1	CHRM1 antagonist 32
COc1ccc(OCCNC(=O)C(c2ccccc2)c2ccccc2)cc1	none
Cc1cc(N/C(=N/S(=O)(=O)c2ccc(F)cc2)c2ccccc2)n(-c2ccccc2)n1	none
Cc1ccccc1OCC(=O)NNC(=S)NC(=O)c1ccco1	M1 ag 18
COc1ccc2c(n1)Sc1nc3ccccc3nc1N2	M1 ag 48.0, M4 ag 54.3
